Screens: PubChem, National Center for Advancing Translational Sciences (NCATS)
An excerpt weighted towards active compounds, which were near 2.4% of everything screened.
POLB inh = qHTS Assay for Inhibitors of DNA Polymerase Beta | Potency, µM (doses to about 114 µM), usual class: inhibitors | Pol beta primer extension/strand displacement, fluorescence kinetic | P06746 | 1.3% of 340,000 active | AID 485314, 2010
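Values derive from four-parameter Hill fits of normalized kinetic data: reads at 0 and 10 min following addition of 50 nM substrate to 10 nM Pol beta preincubated 15 min with compound.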
WRN helicase inh = qHTS for Inhibitors of WRN Helicase. Bifunctional 3'-5' exonuclease/ATP-dependent helicase WRN (Homo sapiens), Q14191. WRN helicase unwinding, fluorescent forked duplex, kinetic. Potency, µM (highest dose often 114 µM), actives largely listed as inhibitors. 0.46% of 360,000 active. AID 651768, 2012; note: nearly all actives have a fitted effect of over 55% in size
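Fluorescence dequenching readout, ex 525 nm/em 598 nm, kinetic mode: forked duplex DNA (100 nM final) with adjacent fluorophore and quencher unwound by WRN (20 nM final) with 2 mM ATP. Compound preincubation 15 min, room temperature.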
POLI inh = qHTS for Inhibitors of Polymerase Iota. AID 588590, 2011. 1% of 390,000 active. Potency, µM (titrated, usually from 115 µM), usual class: inhibitors. Pol iota fluorescent replication assay, 10 min. DNA polymerase iota (Homo sapiens), Q9UNA4
Target sequence (Q9UNA4 whole entry, looked up): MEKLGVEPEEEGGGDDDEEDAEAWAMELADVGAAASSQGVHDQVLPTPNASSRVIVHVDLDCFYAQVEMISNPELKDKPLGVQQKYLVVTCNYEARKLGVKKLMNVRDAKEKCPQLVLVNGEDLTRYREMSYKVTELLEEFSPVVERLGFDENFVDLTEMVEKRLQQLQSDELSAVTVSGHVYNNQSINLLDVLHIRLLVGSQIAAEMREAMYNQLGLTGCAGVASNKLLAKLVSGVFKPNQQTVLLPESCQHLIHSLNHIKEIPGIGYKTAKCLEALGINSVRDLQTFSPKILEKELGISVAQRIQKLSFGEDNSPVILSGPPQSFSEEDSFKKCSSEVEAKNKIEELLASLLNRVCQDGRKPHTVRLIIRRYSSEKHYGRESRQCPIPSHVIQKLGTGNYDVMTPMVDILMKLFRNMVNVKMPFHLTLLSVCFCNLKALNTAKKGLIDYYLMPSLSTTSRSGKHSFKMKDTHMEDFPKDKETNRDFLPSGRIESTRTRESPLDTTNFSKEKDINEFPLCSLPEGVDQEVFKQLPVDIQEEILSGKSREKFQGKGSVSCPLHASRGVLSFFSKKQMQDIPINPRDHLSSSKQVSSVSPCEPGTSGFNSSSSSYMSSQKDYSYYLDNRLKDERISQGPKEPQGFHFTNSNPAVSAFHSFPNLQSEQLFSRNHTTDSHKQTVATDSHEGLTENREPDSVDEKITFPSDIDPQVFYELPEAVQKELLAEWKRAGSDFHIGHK
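Pol iota at 10 nM preincubated 15 min with compounds at room temperature; reaction started with fluorescent substrate, 50 nM final. Fluorescence read kinetically at 0 and 10 min; buffer-only wells as negative control.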
FEN1 inh = qHTS Assay for the Inhibitors of Human Flap endonuclease 1 (FEN1); P39748; Recombinant FEN1 flap cleavage, fluorescence, 15 min; Potency, µM (top dose mostly 114 µM), hits mostly inhibitors; 0.35% of 390,000 active; AID 588795, 2011; note: nearly all actives have a fitted effect of over 65% in size
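With each library titrated from low to high concentration, compounds met 10 nM FEN1 for 15 min at room temperature before 50 nM substrate was added; readings at 0 and 15 min fed four-parameter Hill curve fits.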
Pol kappa inh = qHTS for Inhibitors of Polymerase Kappa; DNA polymerase kappa (Homo sapiens), Q9UBT6; purified Pol kappa, fluorescent DNA synthesis assay, 10 min; Potency, µM (titrated, usually from 107 µM), most hits filed as inhibitors; 0.53% of 400,000 active
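Inhibition of 10 nM Pol kappa is measured by a fluorescent read-out at 0 and 10 min following addition of 50 nM substrate (final), with a 15-min room-temperature compound preincubation.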
Pol eta inh = qHTS for Inhibitors of Polymerase Eta; DNA polymerase eta (Homo sapiens), Q9Y253; recombinant Pol eta, fluorescent DNA replication assay; Potency, µM (top dose mostly 114 µM), actives largely listed as inhibitors; 1.2% of 390,000 active; AID 588591, 2011
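Pol eta (10 nM) was preincubated with compounds for 15 min at room temperature, after which fluorescent replication substrate (50 nM final) was added to start the reaction. Fluorescence was read kinetically at 0 and 10 min.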
Large screens that a line does not name were inactive; ! = not confirmed by another sample. Calls come from the whole dose curve; as a rule, active = well fitted curve in the direction sought with a large enough effect; inconclusive = small, poorly fitted or top-dose-only effect, or another doubt; inactive = no such curve, though single readings can be large; an effect the other way counts as inactive or inconclusive.

O=C1CCN(Cc2ccccc2)CCN1CCSc1ccccc1	POLI inh 79µM!, Pol kappa inh inconclusive
CC1(C)N([O-])C2=C(CCCC2)[N+]1=O	POLB inh 25µM, POLI inh inconclusive, Pol kappa inh inconclusive, Pol eta inh 22µM
Oc1ccc(/C=N/Nc2nc(-c3cccnc3)nc3ccccc23)c(O)c1	POLB inh inconclusive, POLI inh inconclusive
Cc1ccc(-c2cc(C(=O)Oc3ccccc3)c3cccc(C)c3n2)cc1	POLB inh inconclusive, POLI inh inconclusive, Pol eta inh 50µM (no result: WRN helicase inh)
O=C(NCCc1ccc(Cl)cc1Cl)c1ccc2nc[nH]c2c1	none
OCCn1c(CSc2nnc(-c3ccco3)n2-c2ccccc2)nc2ccc(Cl)cc21	POLB inh 20µM, POLI inh inconclusive, Pol eta inh inconclusive
Cc1ccc(-c2ccc(S(=O)(=O)Nc3cccnc3)cc2)cc1	POLB inh 50.1µM
Cc1n[nH]c(C)c1Sc1ccccc1[N+](=O)[O-]	none
CCOC(=O)C1=C(c2ccccc2)N=c2s/c(=C\c3ccc(O)cc3)c(=O)n2C1c1cccs1 (centres undefined)	POLB inh inconclusive, WRN helicase inh inconclusive, POLI inh 44.7µM, FEN1 inh inconclusive
COc1cc(C(=S)N2CCCCC2)ccc1O	POLI inh 56.2µM
Oc1ccc(Br)cc1C1C=C(c2ccc3c(c2)OCO3)NC(c2ccc(F)c(Br)c2)N1 (centres undefined)	POLI inh 13µM (no result: POLB inh, WRN helicase inh, Pol eta inh)
COc1ccc(NC(C)=O)cc1S(=O)(=O)N1CCN(Cc2cccs2)CC1	POLI inh inconclusive, Pol eta inh 25µM (no result: POLB inh)
O=c1c2ccccc2nc2n1CCCCC2	none
COc1ccc(/C(C)=N/Nc2cccc(C(=O)O)c2)cc1OC	Pol eta inh inconclusive
CC(=O)NCCNc1ncnc2ccc(-c3ccc4c(c3)OCO4)cc12	none (no result: POLB inh, WRN helicase inh, POLI inh, FEN1 inh, Pol eta inh)
O=C(O)c1ccccc1-n1cccc1C(=O)O	POLB inh 25.1µM, POLI inh inconclusive, Pol eta inh 39.8µM
COc1ccc(CCN2CC(C(=O)NCCc3ccc(C)cc3)CC2=O)cc1OC (centres undefined)	POLB inh inconclusive, POLI inh 79µM, Pol kappa inh inconclusive, Pol eta inh inconclusive
Cc1noc(-c2ccc(N3CCCCC3)c([N+](=O)[O-])c2)n1	none (no result: WRN helicase inh)
CCOc1cc(/C=C2\C(=O)N(CCc3ccc(OC)c(OC)c3)C(C)=C2C(=O)OC)ccc1O	WRN helicase inh 79µM
O=S(=O)(Cc1noc(-c2ccc(Cl)cc2)n1)Cc1ccco1	POLB inh 14.1µM, POLI inh 50.1µM, Pol kappa inh inconclusive
CN(C)[C@@H]1C(=O)C(C(=O)NCN2CCCC2)=C(O)[C@@]2(O)C(=O)C3=C(O)c4c(O)cccc4[C@@](C)(O)C3CC12 (some centres undefined)	POLB inh 0.501µM (no result: WRN helicase inh, POLI inh, FEN1 inh, Pol kappa inh, Pol eta inh)
COc1cc2c(cc1OC)-c1cc3ccc(OC)c(OC)c3c[n+]1CC2	FEN1 inh inconclusive (no result: POLB inh)
Cc1cc(C)c2oc(-c3ccc(C)c(NC(=S)NC(=O)/C=C/c4ccco4)c3)nc2c1	POLB inh 20µM, Pol eta inh inconclusive
COc1ccc(N(C)C(=O)NCc2noc3ccc(C)cc23)c(OC)c1	none (no result: WRN helicase inh)
Cc1ccc(-n2nc(C)c3c(C)cc(=O)n(CC(=O)NCc4ccc(OC(C)C)cc4)c32)cc1	none (no result: WRN helicase inh)
O=C(N/N=C/c1ccccc1Cl)c1nc2ccc([N+](=O)[O-])cc2c(=O)[nH]1	POLI inh 10µM
